From PubChem BioAssay
Values without a mark were called inactive. The rule behind the calls is not given here.

molecular target: Lethal factor (Bacillus anthracis) (UniProt P15917); assay: Bacillus anthracis lethal factor inhibition, microsphere flow cytometry protease assay, validation at 10 µM (AID 588461); settings: multiplex microsphere protease cleavage assay, stronger effect = higher value

SMILES | inhibition
O=C(N1CCCCC1)C1(c2ccccc2)CCOCC1 | -2.1%
COc1cccc(C2CC(=O)C3=C(C2)Nc2ccccc2N(C(=O)CCC(=O)O)C3c2ccc(F)cc2)c1 (stereo unspecified) | 5.1%
Cc1cc(Cl)cc2c1NC(=O)[C@]21[C@@H]2C(=O)N(Cc3ccccc3)C(=O)[C@@H]2[C@@H]2CCCN21 | 2.3%
COc1ccccc1NC(=O)N1CCc2[nH]c3ccc(Cl)cc3c2C1 | -0.7%
NC(=O)c1cnccn1 | 5.7%
CCCCOn1c(C)c(C(C)=O)c2c3no[n+]([O-])c3ccc21 | -1.9%
CN/C(=C/[N+](=O)[O-])NCCSCc1ccc(CN(C)C)o1 | -7.4%
O=C(NCCc1ccccc1)C1CCN(C2CCN(Cc3ccco3)CC2)CC1 | -9.8%
CCC1CCc2c(sc(NC(=O)c3cccnc3)c2C(N)=O)C1 (stereo unspecified) | -6.2%
COc1cc(C(=O)Nc2ccc(N(C)C)cc2)c([N+](=O)[O-])cc1OC | -19.3%
Cc1cccc(N2C(=O)C3C(c4ccccc4)OC4(C(=O)c5ccccc5C4=O)C3C2=O)c1 (stereo unspecified) | -3.5%
Nc1cccc(C(=O)O)c1 | 3.3%
Cc1ccc2c(c1)c(=O)c1c3n2CCN(C(=O)CCl)C3CC1 (stereo unspecified) | -32.4%
NS(=O)(=O)c1cc2c(cc1C(F)(F)F)NCNS2(=O)=O | 5.4%
O=C(O)c1cc2cc(Cl)cc(Cl)c2oc1=O | 1.1%
CC(=O)NCCCC(=O)NC(CCC(=O)OCc1ccccc1)C(=O)OCc1ccccc1 (stereo unspecified) | -8.6%
